According to PubChem BioAssay:
Calls of active or inactive are those of the source. Unless noted, no rule for the calls is given here.

Tests used:
[1] = compound effects on lung adenocarcinoma cell viability – A549, calcein-AM fluorescence, 48 h, basal, profiling panel (AID 1162); settings: higher = more signal; also: test concentration not given here
[2] = compound effects on differentiated 3T3-L1 adipocyte viability – cell-based, 3T3-L1 adipocytes, calcein-AM fluorescence, 48 h, basal, profiling panel (AID 1163); settings: 3T3-L1 adipocytes viability, higher = more signal; also: test concentration not given here
[3] = compound effects on hepatocellular carcinoma cell viability – HepG2, calcein-AM fluorescence, 48 h, basal, profiling panel (AID 1164); settings: higher = more signal; also: test concentration not given here
[4] = compound effects on multiple myeloma cell viability – MM1S, calcein-AM fluorescence, 48 h, basal, profiling panel (AID 1165); settings: higher = more signal;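 also: viability of MM1S multiple myeloma cells under basal unstimulated conditions; test concentration not given here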
[5] = calcein-AM signal in unstimulated myeloma cells – cell-based, calcein-AM fluorescence, 48 h, PK04 Diversity Set, profiling panel (AID 1166); settings: RPMI8226 myeloma viability, higher = more signal;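 also: cells grown under basal conditions without added stimulus; test concentration not given here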
[6] = JC-1 mitochondrial signal, unstimulated HepG2 cells – cell-based, JC-1 fluorescence, 24 h, 100 nL compound, profiling panel (AID 1167); settings: HepG2 mitochondrial potential, higher = more signal; also: test concentration not given here
[7] = JC-1 mitochondrial signal, unstimulated adipocytes – cell-based, JC-1 fluorescence, 3T3-L1 adipocytes, 24 h, 100 nL compound, profiling panel (AID 1168); settings: JC-1 mitochondrial fluorescence, higher = more signal, called active from +8 up or from −8 down; also: test concentration not given here
[8] = JC-1 mitochondrial signal, unstimulated myeloma cells – cell-based, JC-1 fluorescence, RPMI8226, 24 h, 100 nL compound, profiling panel (AID 1169); settings: JC-1 mitochondrial potential fluorescence, higher = more signal; also: test concentration not given here
[9] = JC-1 mitochondrial signal, unstimulated MM1S myeloma – cell-based, JC-1 fluorescence, 24 h, 100 nL compound, profiling panel (AID 1170); settings: MM1S mitochondrial potential, higher = more signal; also: test concentration not given here
[10] = resazurin metabolic signal in A549 cells – cell-based, resazurin fluorescence, 24 h, PK04 Diversity Set, profiling panel (AID 1171); settings: A549 viability, higher = more signal, called active from +8 up or from −8 down; also: test concentration not given here
[11] = resazurin metabolic signal in HepG2 cells – cell-based, resazurin fluorescence, 24 h, PK04 Diversity Set, profiling panel (AID 1172); settings: HepG2 viability, higher = more signal; also: test concentration not given here
[12] = budding yeast growth changes without added modifier – OD600, strain BY4716, 24 h, basal condition, primary screen (AID 1173); settings: S. cerevisiae BY4716 growth, OD600, 24 h; higher = more signal, called active from +8 up or from −8 down
[13] = viability profiling in MM1S myeloma cells – cell-based, resazurin fluorescence, basal, 24 h, PK04 Diversity Set, profiling panel (AID 1174); settings: higher = more signal, called active from +8 up or from −8 down; also: test concentration not given here
[14] = molecular target: Dihydroorotate dehydrogenase (quinone), mitochondrial (Plasmodium falciparum (isolate 3D7)) (UniProt Q08210); test: inhibition of P. falciparum DHODH – biochemical, C-terminal His tag, absorbance 600 nm, primary screen (AID 1175); settings: PfDHODH enzyme, DCIP absorbance 600 nm; higher = more signal, called active from +8 up or from −8 down;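 also: recombinant parasite enzyme with a five histidine tag at its C terminus; test concentration not given here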
[15] = inhibition of PAO1 biofilm formation – strain PAO1, LB-PBS medium, absorbance 600 nm, primary screen (AID 1176); also: test concentration not given here; settings: P. aeruginosa PAO1 growth/biofilm, A600, 12 h; higher = more signal
[16] = growth modulation of vineyard yeast isolate – strain RM11-1a, OD600, basal, 24 h, primary screen (AID 1177);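 also: cultures grown under basal conditions with no added stressor; test concentration not given here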; settings: S. cerevisiae RM11-1a growth, OD600, 24 h; higher = more signal, called active from +8 up or from −8 down
[17] = growth of efflux-deficient E. coli DRC39 – strain DRC39, OD650, 24 h, E. coli filamentation inducers, primary screen (AID 1178);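 also: growth measured as culture turbidity by optical density at 650 nm; test concentration not given here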; settings: E. coli DRC39 acrAB, higher = more signal, called active from +8 up or from −8 down
[18] = growth of efflux-deficient E. coli DRC39 – strain DRC39, OD650, 48 h, E. coli filamentation inducers, primary screen (AID 1179);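 also: screen aims at cell division blockers that make cells filament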; settings: E. coli DRC39 delta-acrAB growth, higher = more signal, called active from +8 up or from −8 down
[19] = viability profiling in RPMI8226 myeloma cells – cell-based, resazurin fluorescence, basal, 24 h, PK04 Diversity Set, profiling panel (AID 1180); settings: higher = more signal;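 also: RPMI8826 multiple myeloma cell line at 5000 cells per well; test concentration not given here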
[20] = molecular target: E3 ubiquitin-protein ligase XIAP (Homo sapiens) (UniProt P98170); test: small molecules binding XIAP protein – biophysical, small-molecule microarray, fluorescence 635 nm, primary screen (AID 1181); settings: higher = more signal;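 also: score merges 667 nm emission and signal to noise over triplicate slides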
E3 ubiquitin-protein ligase XIAP (Homo sapiens), sequence (P98170 whole entry, looked up): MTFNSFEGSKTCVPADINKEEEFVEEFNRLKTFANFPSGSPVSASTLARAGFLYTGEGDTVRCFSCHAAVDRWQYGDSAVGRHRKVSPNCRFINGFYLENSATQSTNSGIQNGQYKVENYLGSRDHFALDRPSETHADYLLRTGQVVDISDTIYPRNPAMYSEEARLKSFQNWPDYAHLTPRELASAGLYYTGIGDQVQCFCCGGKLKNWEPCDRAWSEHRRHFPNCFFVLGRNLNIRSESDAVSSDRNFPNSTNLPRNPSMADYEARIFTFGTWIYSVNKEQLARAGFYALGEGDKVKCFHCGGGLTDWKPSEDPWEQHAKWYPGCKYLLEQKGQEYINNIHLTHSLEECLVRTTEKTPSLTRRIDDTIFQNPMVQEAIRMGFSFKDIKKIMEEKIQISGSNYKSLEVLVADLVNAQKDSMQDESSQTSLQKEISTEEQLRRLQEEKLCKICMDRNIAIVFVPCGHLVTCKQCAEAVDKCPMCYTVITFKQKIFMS

Dihydroorotate dehydrogenase (quinone), mitochondrial (Plasmodium falciparum (isolate 3D7)), sequence (Q08210 whole entry, looked up): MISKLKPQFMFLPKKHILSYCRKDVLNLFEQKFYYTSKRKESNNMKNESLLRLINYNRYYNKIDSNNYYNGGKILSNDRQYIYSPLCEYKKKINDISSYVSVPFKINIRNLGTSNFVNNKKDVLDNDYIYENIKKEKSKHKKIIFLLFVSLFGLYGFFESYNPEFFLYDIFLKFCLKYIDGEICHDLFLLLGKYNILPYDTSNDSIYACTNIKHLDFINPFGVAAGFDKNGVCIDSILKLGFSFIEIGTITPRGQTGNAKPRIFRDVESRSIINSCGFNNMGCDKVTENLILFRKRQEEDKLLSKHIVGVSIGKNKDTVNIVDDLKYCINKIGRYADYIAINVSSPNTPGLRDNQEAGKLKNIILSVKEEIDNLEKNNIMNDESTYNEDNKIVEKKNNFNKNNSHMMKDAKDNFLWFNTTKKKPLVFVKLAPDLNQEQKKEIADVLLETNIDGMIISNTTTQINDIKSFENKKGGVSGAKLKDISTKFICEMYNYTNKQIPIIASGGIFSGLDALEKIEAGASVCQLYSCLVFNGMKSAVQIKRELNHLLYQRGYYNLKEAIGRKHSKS

SMILES | z-score [1] | z-score [2] | z-score [3] | z-score [4] | z-score [5] | z-score [6] | z-score [7] | z-score [8] | z-score [9] | z-score [10] | z-score [11] | z-score [12] | z-score [13] | composite z-score [14] | z-score [15] | z-score [16] | z-score [17] | z-score [18] | z-score [19] | composite z-score [20]
CCCCN1CC=CC23O[C@@H]4C=CCOC(=O)[C@@H]4[C@H]2C(=O)N(C(CO)C(C)C)[C@@H]3C1=O (stereo not given in full) | -0.503 | -1.13 | -0.803 | 0.543 | -0.42 | -0.528 | -0.713 (inactive) | 0.184 | -0.071 | -0.519 (inactive) | -0.469 | 0.303 (inactive) | -0.908 (inactive) | -0.221 (inactive) | 0.0405 (inactive) | 0.707 (inactive) | -0.781 (inactive) | -0.825 (inactive) | -0.844 | -0.22
COC(=O)[C@@]1(Cc2ccc(OC)cc2)[C@H]2c3cc(C(=O)N4CCCC4)n(CCc4ccc(OC)c(Br)c4)c3C[C@H]2CN1C(=O)c1ccccc1 | -0.572 | -0.3 | 0.347 | -0.245 | -1.51 | 2.24 | -0.641 (inactive) | -0.767 | -0.569 | 0.568 (inactive) | -0.142 | 0.775 (inactive) | -0.354 (inactive) | -0.844 (inactive) | 0.0539 (inactive) | -0.101 (inactive) | -0.236 (inactive) | -0.351 (inactive) | 0.282 | 0.312
Cc1ccc(S[C@]2(C(=O)NCC(F)(F)F)CC(=O)N(C3CCCCC3)[C@@H]2c2ccc(CO)cc2)cc1 | 0.815 | 0.132 | 0.844 | -1.03 | -0.758 | 1.11 | 0.466 (inactive) | 0.0558 | -0.42 | -0.0508 (inactive) | -0.473 | -0.0396 (inactive) | 0.273 (inactive) | -1.41 (inactive) | 0.0309 (inactive) | 0.309 (inactive) | 0.457 (inactive) | 1.01 (inactive) | 0.149 | -0.155
O=C1C2C=CC(C(O)c3cccs3)N(Nc3ccccc3)C2C(=O)N1c1ccccc1 (stereo not given) | -0.125 | 0.715 | -0.379 | 0.473 | 0.502 | -1.72 | 0.673 (inactive) | -0.18 | -0.542 | -0.919 (inactive) | -1.51 | -3.05 (inactive) | -0.334 (inactive) | -0.116 (inactive) | 1.06 (inactive) | -0.272 (inactive) | 0.0187 (inactive) | -0.952 (inactive) | -0.717 | 0.0537
COC(=O)[C@@H]1N=C(c2ccc(OCCCO)cc2)O[C@@H]1c1ccccc1CN=[N+]=[N-] | 0.432 | -0.446 | -0.198 | -0.329 | -0.717 | -1.07 | 1.43 (inactive) | -0.16 | -0.741 | 1.07 (inactive) | 1.25 | -1.46 (inactive) | 0.55 (inactive) | -0.487 (inactive) | -0.636 (inactive) | 0.657 (inactive) | 0.0547 (inactive) | 0.396 (inactive) | 0.11 | 0.279
CC(C)C[C@H]1NC(=O)[C@@H](C)NC(=O)[C@@]23C(=O)N[C@@H](Cc4ccccc4)C2[C@H](C)[C@@]2(C)O[C@H]2C3/C=C/C/C=C\CNC1=O (stereo not given in full) | 0.65 | 0.305 | -0.363 | -0.256 | -0.64 | -0.553 | 0.023 (inactive) | 0.471 | 0.191 | -0.0639 (inactive) | -0.328 | -0.808 (inactive) | 0.0814 (inactive) | -1 (inactive) | 0.531 (inactive) | -1.27 (inactive) | -0.46 (inactive) | 0.184 (inactive) | 0.184 | -0.102
CCOC(=O)C1=CCC(c2cc3ccccc3[nH]2)N(S(=O)(=O)c2ccccc2[N+](=O)[O-])C1 (stereo not given) | 0.0857 | -0.913 | 0.527 | 0.277 | -0.467 | 1.17 | -0.433 (inactive) | -0.366 | -1.61 | -0.869 (inactive) | -0.0211 | 1.08 (inactive) | -1.08 (inactive) | -0.242 (inactive) | 0.546 (inactive) | -0.16 (inactive) | -0.591 (inactive) | 0.158 (inactive) | -1.62 | -0.014
COC(=O)[C@@]1(CCC(=O)OC(C)(C)C)N=C(c2ccc(OCCCO)cc2)O[C@H]1c1ccccc1CN=[N+]=[N-] | -1.06 | -1.3 | -2.51 | -3.2 | -3.95 | -1.7 | -0.472 (inactive) | -1.12 | -1.73 | -0.227 (inactive) | 0.118 | 0.696 (inactive) | -1.79 (inactive) | 0.507 (inactive) | 0.563 (inactive) | 1.56 (inactive) | 0.224 (inactive) | -0.0915 (inactive) | -2.11 | 0.165
COCCCN1C(=O)[C@@]2(Cc3ccccc31)c1ccccc1C(=O)N(Cc1ccccc1OC)[C@H]2c1ccc(CO)cc1 | -0.609 | 1.12 | -0.95 | -0.492 | -0.452 | -0.499 | -0.722 (inactive) | 0.695 | -0.0862 | -0.458 (inactive) | -0.525 | -0.0955 (inactive) | -0.309 (inactive) | -3.75 (inactive) | 0.292 (inactive) | -0.724 (inactive) | 0.487 (inactive) | -0.128 (inactive) | -0.0935 | -0.0622
